Consider 20 molecules from PubChem BioAssay.

Experiment [1] in a line: antimalarial activity against Dd2 strain (AID 2302;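 active = growth inhibition above 50% at the single 2 µM test dose, taken to imply half-maximal potency below 2 µM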;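 note: 0% = DMSO untreated growth and 100% = chloroquine plus artemisinin killed control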). Particulars: P. falciparum Dd2 in RBCs, LDH growth readout, 72 h; at 2 µM; hits give high values.
Experiment [2] can be described thus: HepG2 cytotoxicity, primary screen, cytotoxicity control for P. falciparum antimalarial project, cell-based, ATP luminescence (AID 2303;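 active = inhibition above 50%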;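 note: 0% = DMSO wells and 100% = digitonin-killed cells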). Particulars: HepG2 viability, 24-48 h, at 10 µM, hits give high values.
In experiment [3] the target is L-lactate dehydrogenase (Plasmodium falciparum (isolate CDC / Honduras)) (UniProt Q27743). As to the kind of experiment: PfLDH activity inhibition – cell lysate, 3D7 strain, counter-screen for P. falciparum growth inhibition project (AID 2304).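 Note: 0% = vehicle and 100% = reference inhibitor.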 Particulars: P. falciparum 3D7 crude extract, LDH APAD/NBT absorbance; at 2 µM; hits give high values. In general terms: The purpose of a counterscreen is to sort out artefacts and off-target activity.
Sequence of L-lactate dehydrogenase (Plasmodium falciparum (isolate CDC / Honduras)) (Q27743 whole entry, looked up): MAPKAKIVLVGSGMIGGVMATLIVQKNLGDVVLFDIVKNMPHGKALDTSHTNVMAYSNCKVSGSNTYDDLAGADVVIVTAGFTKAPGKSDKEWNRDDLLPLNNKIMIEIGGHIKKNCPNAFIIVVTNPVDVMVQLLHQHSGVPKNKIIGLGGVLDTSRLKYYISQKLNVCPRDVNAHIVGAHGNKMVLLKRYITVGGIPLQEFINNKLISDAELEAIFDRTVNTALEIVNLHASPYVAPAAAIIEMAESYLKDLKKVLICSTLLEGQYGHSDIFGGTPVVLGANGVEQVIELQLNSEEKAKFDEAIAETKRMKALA

Experiment [4] in a line: inhibition of 3D7 malaria parasite growth – strain 3D7 (AID 2306).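 Note: 0% = DMSO wells and 100% = chloroquine plus artemisinin control wells.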 The note with it: P. falciparum 3D7 erythrocytic growth, LDH absorbance, 72 h; at 2 µM; hits give high values.
Experiment [5] concerns the target Calcium-dependent protein kinase 1 (Plasmodium falciparum (isolate 3D7)) (UniProt P62344). Briefly: PfCDPK1 kinase inhibitors, biochemical, TCAMS library (AID 1159585; cut-off not given, nearly all actives have IC50 up to about 0.98 µM;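 note: inhibitors leave more ATP so luminescence rises with inhibition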). The note with it: recombinant PfCDPK1, Kinase-Glo ATP depletion luminescence. (In general: Kinase-Glo measures the ATP left after a reaction by luminescence.)
Experiment [6] concerns the target Plasmodium falciparum protein kinase 6 (PK6, PF3D7_1337100) (UniProt Q8IDW1). As to the kind of experiment: PfPK6 kinase inhibitors, biochemical, TCAMS library (AID 1159586). Particulars: recombinant PfPK6, Kinase-Glo ATP depletion luminescence.
For experiment [7], the target named is Protein kinase 7 (PK7), Plasmodium falciparum 3D7 (PF3D7_0213400) (UniProt Q7YTF7). As to the kind of experiment: inhibition of Plasmodium PK7 catalytic activity – biochemical, TCAMS antimalarial set, Kinase-Glo luminescence (AID 1159587). Particulars: recombinant PfPK7, Kinase-Glo ATP depletion luminescence.
Sequence of Protein kinase 7 (PK7), Plasmodium falciparum 3D7 (PF3D7_0213400) (Q7YTF7 1-343): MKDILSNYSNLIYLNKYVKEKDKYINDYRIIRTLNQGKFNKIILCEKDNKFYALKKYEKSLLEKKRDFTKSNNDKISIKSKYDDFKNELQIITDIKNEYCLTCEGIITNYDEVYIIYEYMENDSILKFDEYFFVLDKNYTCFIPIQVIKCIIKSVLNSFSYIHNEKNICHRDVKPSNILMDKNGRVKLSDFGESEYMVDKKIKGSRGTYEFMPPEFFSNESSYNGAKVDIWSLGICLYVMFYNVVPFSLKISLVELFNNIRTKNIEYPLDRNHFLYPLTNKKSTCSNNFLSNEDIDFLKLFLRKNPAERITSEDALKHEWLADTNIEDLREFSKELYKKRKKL
For experiment [8], the target named is Calcium-dependent protein kinase 4 (Plasmodium falciparum (isolate 3D7)) (UniProt Q8IBS5). As to the kind of experiment: PfCDPK4 kinase inhibitors, biochemical, TCAMS library (AID 1159588; cut-off not given, nearly all actives have IC50 up to about 0.91 µM). The note with it: recombinant PfCDPK4, Kinase-Glo ATP depletion luminescence.
Sequence of Calcium-dependent protein kinase 4 (Plasmodium falciparum (isolate 3D7)) (Q8IBS5 whole entry, looked up): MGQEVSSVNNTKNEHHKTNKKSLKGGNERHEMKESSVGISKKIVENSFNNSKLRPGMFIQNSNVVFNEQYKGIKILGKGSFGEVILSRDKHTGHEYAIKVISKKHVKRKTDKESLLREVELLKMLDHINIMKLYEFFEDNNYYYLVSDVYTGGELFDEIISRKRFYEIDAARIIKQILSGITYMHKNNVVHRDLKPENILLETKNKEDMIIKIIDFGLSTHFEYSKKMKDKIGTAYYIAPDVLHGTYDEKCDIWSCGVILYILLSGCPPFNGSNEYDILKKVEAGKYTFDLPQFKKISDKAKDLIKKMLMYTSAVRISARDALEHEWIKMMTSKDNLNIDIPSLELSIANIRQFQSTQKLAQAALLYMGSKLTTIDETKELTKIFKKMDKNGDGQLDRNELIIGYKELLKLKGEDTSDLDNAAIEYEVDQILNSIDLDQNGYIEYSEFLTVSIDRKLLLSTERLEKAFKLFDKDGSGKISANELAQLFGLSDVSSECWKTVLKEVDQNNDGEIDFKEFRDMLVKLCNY

Unmarked numbers belong to inactive results. For some of these results: Entries with a potency or affinity are not part of this list. Active and inactive are the calls of the source. Unless noted, the rule behind the calls is not given here.

Sequence of Plasmodium falciparum protein kinase 6 (PK6, PF3D7_1337100) (Q8IDW1 1-305): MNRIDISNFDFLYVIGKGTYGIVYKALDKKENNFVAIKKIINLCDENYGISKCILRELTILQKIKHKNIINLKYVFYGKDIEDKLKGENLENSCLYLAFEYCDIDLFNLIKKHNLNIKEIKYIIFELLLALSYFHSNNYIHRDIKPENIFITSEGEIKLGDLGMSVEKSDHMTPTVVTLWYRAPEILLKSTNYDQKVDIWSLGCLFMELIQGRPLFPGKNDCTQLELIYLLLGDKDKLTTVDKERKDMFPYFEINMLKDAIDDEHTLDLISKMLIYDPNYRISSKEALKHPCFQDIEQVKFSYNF
Sequence of Calcium-dependent protein kinase 1 (Plasmodium falciparum (isolate 3D7)) (P62344 whole entry, looked up): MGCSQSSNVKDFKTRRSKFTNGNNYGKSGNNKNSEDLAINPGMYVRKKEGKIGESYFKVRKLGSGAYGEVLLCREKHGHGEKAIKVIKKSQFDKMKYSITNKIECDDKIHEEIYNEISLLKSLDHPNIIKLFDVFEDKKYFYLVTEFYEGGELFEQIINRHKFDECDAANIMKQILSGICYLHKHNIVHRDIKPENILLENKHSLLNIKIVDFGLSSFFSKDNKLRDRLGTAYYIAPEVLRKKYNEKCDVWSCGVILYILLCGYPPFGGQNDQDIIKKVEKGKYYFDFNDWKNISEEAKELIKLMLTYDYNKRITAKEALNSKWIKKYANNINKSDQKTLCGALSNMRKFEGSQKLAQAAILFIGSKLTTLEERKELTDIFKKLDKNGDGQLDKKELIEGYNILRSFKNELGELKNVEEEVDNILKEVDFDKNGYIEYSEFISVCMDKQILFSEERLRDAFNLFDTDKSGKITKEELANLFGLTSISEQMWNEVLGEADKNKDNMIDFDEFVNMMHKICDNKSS

With `Cc1ccc(NC(=O)N2CCCN(CCCCCNC(=O)/C=C/c3ccc(Cl)c(Cl)c3)CC2)cc1C`, the values for the growth inhibition in experiment [1] and in experiment [4] were 4% and 101% (active), respectively. In addition, the inhibition is 62% (active) in experiment [2] and 1% in experiment [3]. The result in experiment [5], in experiment [6], in experiment [7] and in experiment [8] was inactive.

For `N#Cc1ccc(-c2ccc(OCC(O)CN3CCCN(Cc4cccc(O)c4Cl)CC3)cc2)cc1` (stereo not given), the growth inhibition was 66% (active) in experiment [1] and 98% (active) in experiment [4]. Besides, the results for the inhibition in experiment [2] and in experiment [3] were 3% and -6%, respectively. Further, the result in experiment [5], in experiment [6], in experiment [7] and in experiment [8] was inactive.

In the case of `COc1ccc(-c2cccc(NC(=O)c3ccc(F)cc3)c2)cc1CN1CCCN(C)CC1`, the growth inhibition is 35% in experiment [1] and 101% (active) in experiment [4]. Also, the results for the inhibition in experiment [2] and in experiment [3] were 26% and 2%, respectively. Also, the result in experiment [5], in experiment [6], in experiment [7] and in experiment [8] was inactive.

Turning to `CS(=O)(=O)c1ccc(CNCc2ccc(-c3ccc(-c4nc5ccc(F)cc5[nH]4)s3)cc2)cc1`, the values for the growth inhibition in experiment [1] and in experiment [4] were 97% (active) and 102% (active), respectively. The inhibition in experiment [2] was 22%; in experiment [3] it was 0%. The result in experiment [5], in experiment [6], in experiment [7] and in experiment [8] was inactive.

Consider `OCCN1CCN(Cc2ccc(-c3ccc(-c4nc5ccc(F)cc5[nH]4)cc3)cc2)CC1`, for which the figures for the growth inhibition in experiment [1] and in experiment [4] were 99% (active) and 101% (active), respectively. Besides, the inhibition in experiment [2] was 33%; in experiment [3], -5%. The result in experiment [5], in experiment [6], in experiment [7] and in experiment [8] was inactive.

For the molecule `Cc1cccc2[nH]c(-c3cccc(-c4cccc(CN5CCC(CO)CC5)c4)c3)nc12`, the values for the growth inhibition in experiment [1] and in experiment [4] were 90% (active) and 101% (active), respectively. For the same molecule, the inhibition in experiment [2] was 4%; in experiment [3], -6%. Also, the result in experiment [5], in experiment [6], in experiment [7] and in experiment [8] was inactive.

`Cc1cccn2c(=O)c3cc(C(=O)NCc4cccnc4)c(=N)n(CCc4ccccc4)c3nc12`: the growth inhibition in experiment [1] is 38%; in experiment [4] it was 99% (active). The inhibition in experiment [2] and in experiment [3] was -2% throughout. Besides, the outcome in experiment [5], in experiment [6], in experiment [7] and in experiment [8] was inactive.

As for `O=C(Cn1c(SCc2cccc(F)c2F)cc(=O)c2ccccc21)N(CCn1ccnc1)Cc1ccc(-c2ccc(C(F)(F)F)cc2)cc1`, the growth inhibition in experiment [1] was 94% (active); in experiment [4] it was 100% (active). The inhibition in experiment [2] is 20%; in experiment [3] it was -2%. In addition, the outcome in experiment [5], in experiment [6], in experiment [7] and in experiment [8] was inactive.

With `Cc1cc(N(C)CCCN(C)C)nc(Nc2ccc(Cl)cc2)n1`, the growth inhibition in experiment [1] was 79% (active); in experiment [4], 101% (active). Moreover, the inhibition in experiment [2] was 7%; in experiment [3] it was 5%. Further, the result in experiment [5], in experiment [6], in experiment [7] and in experiment [8] was inactive.

In the case of `COc1cccc2cc(C(=O)N[C@@H](CC(C)C)C(=O)N[C@H](/C=N/NC(=O)c3ccccc3)Cc3cnc[nH]3)oc12`, the growth inhibition is 90% (active) in experiment [1] and 99% (active) in experiment [4]. Also, the results for the inhibition in experiment [2] and in experiment [3] were 3% and -6%, respectively. Besides, the result in experiment [5], in experiment [6], in experiment [7] and in experiment [8] was inactive.

As for `CCc1nc(N)nc(N)c1-c1cccc(Cl)c1`, the growth inhibition was 1% in experiment [1] and 94% (active) in experiment [4]. For the same molecule, the results for the inhibition in experiment [2] and in experiment [3] were 60% (active) and 2%, respectively. Also, the outcome in experiment [5], in experiment [6], in experiment [7] and in experiment [8] was inactive.

Regarding `O=C(/C=C/c1ccc(Cl)c(Cl)c1)NCCCCCN1CCC(NC(=O)Nc2cc(F)ccc2F)CC1`, the growth inhibition in experiment [1] was 22%; in experiment [4], 98% (active). For the same molecule, the inhibition in experiment [2] was 78% (active); in experiment [3], 3%. Besides, the result in experiment [5], in experiment [6], in experiment [7] and in experiment [8] was inactive.

On to `CC1CCC2(CC1)N=C(N)N=C(N)N2OCCCCCCCCO` (stereo not given), for which the growth inhibition is 87% (active) in experiment [1] and 96% (active) in experiment [4]. Also, the inhibition is 2% in experiment [2] and -4% in experiment [3]. In addition, the result in experiment [5], in experiment [6], in experiment [7] and in experiment [8] was inactive.

For `Fc1ccc2c(NN=Cc3ccccc3F)ccnc2c1`, the growth inhibition in experiment [1] is 99% (active); in experiment [4], 101% (active). Besides, the inhibition is 10% in experiment [2] and -1% in experiment [3]. Besides, the outcome in experiment [5], in experiment [6], in experiment [7] and in experiment [8] was inactive.

On to `CCCC(=O)c1cnc2c(Oc3cc(Cl)ncn3)cccc2c1Nc1ccccc1C`, for which the growth inhibition was 85% (active) in experiment [1] and 99% (active) in experiment [4]. The inhibition in experiment [2] and in experiment [3] was 6% in each case. The result in experiment [5], in experiment [6], in experiment [7] and in experiment [8] was inactive.

Consider `Cc1cccc2[nH]c(-c3cccc(-c4ccc(NC(=O)C(C)CN5CCOCC5)cc4)c3)nc12` (stereo not given), for which the growth inhibition in experiment [1] is 30%; in experiment [4], 93% (active). Further, the inhibition was 7% in experiment [2] and 2% in experiment [3]. Moreover, the outcome in experiment [5], in experiment [6], in experiment [7] and in experiment [8] was inactive.

On to `NC(N)=NC(=O)Nc1cc(Br)c(Cl)c(Br)c1`, for which the results for the growth inhibition in experiment [1] and in experiment [4] were 83% (active) and 101% (active), respectively. Further, the inhibition in experiment [2] is 0%; in experiment [3], 4%. For the same molecule, the outcome in experiment [5], in experiment [6], in experiment [7] and in experiment [8] was inactive.

As for `Cc1cnc(C(=O)Nc2cccc(-c3ccc(-c4nc5ccc(C(F)(F)F)cc5[nH]4)s3)c2)cn1`, the growth inhibition was 14% in experiment [1] and 86% (active) in experiment [4]. Also, the inhibition was 35% in experiment [2] and -7% in experiment [3]. The result in experiment [5], in experiment [6], in experiment [7] and in experiment [8] was inactive.

On to `Cc1cccc2[nH]cc(C3CCN(CCC4CCN(C(=O)/C=C/c5ccc(Cl)c(Cl)c5)CC4)CC3)c12`, for which the growth inhibition in experiment [1] was 8%; in experiment [4], 91% (active). In addition, the inhibition in experiment [2] was 13%; in experiment [3], 2%. The result in experiment [5], in experiment [6], in experiment [7] and in experiment [8] was inactive.

On to `CCc1cn2c3c(cc(C(=O)N[C@@H](Cc4cccc(Cl)c4)[C@H](O)CNC4CCCCC4)cc13)N(C)S(=O)(=O)CC2`, for which the growth inhibition is 98% (active) in experiment [1] and 97% (active) in experiment [4]. The inhibition was 12% in experiment [2] and 2% in experiment [3]. Further, the outcome in experiment [5], in experiment [6], in experiment [7] and in experiment [8] was inactive.

For orientation: inhibition means the relative decrease from the control value, in per cent.
